Test results published in PubChem BioAssay AID1159580 (chemical genetic matrix, 2015).
Hit rate of the full screen: of about 5,500 compounds, about 2,000 (36%) were called active. Another 18% or so got no clear call; they are omitted. Rule as the data show it: active = normalized growth mostly below about 0.91 (no sharp cut-off); inconclusive = no clear call, values can overlap the other calls; inactive = mostly above about 0.92. The list shows a part of the results.

Experiment: chemical genetic growth profiling, strain panel (AID 1159580);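 also: tested at 20 µM; growth read once vehicle control cultures reached saturation at 30 °C; 1 = growth at the plate median or of vehicle wells; lower values mean less growth of the strain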
Settings: growth OD

Measured: normalized growth

O=C1C=CC(=C(c2ccc(O)cc2)c2ccc(O)cc2)C=C1
inactive: S. cerevisiae deletion strains, locus YJR075W, strain HOC1, hits give low values 1.02 | S. cerevisiae deletion strains, locus YKL009W, strain mrt4, hits give low values 0.995 | S. cerevisiae deletion strains, locus YKL068W, hits give low values 0.997 | S. cerevisiae deletion strains, locus YKL085W, strain MDH1 (second series), hits give low values 0.994 | S. cerevisiae deletion strains, locus YKL085W, strain MDH1, hits give low values 0.994 | S. cerevisiae deletion strains, locus YKL160W, strain elf1, hits give low values 1.01 | S. cerevisiae deletion strains, locus YKL190W, strain CNB1, hits give low values 0.994 | S. cerevisiae deletion strains, locus YKR001C, strain vps1, hits give low values 0.986 | S. cerevisiae deletion strains, locus YKR026C, strain gcn3, hits give low values 0.975 | S. cerevisiae deletion strains, locus YKR091W, strain srl3, hits give low values 0.989 | S. cerevisiae deletion strains, locus YLL001W, strain dnm1, hits give low values 0.976 | S. cerevisiae deletion strains, locus YLL026W, hits give low values 0.996 | S. cerevisiae deletion strains, locus YLL041C, strain sdh2, hits give low values 0.991 | S. cerevisiae deletion strains, locus YLR027C, strain aat2, hits give low values 0.998 | S. cerevisiae deletion strains, locus YLR039C, strain RIC1, hits give low values 1.04 | S. cerevisiae deletion strains, locus YLR058C, strain SHM2, hits give low values 0.991 | S. cerevisiae deletion strains, locus YLR102C, strain apc9, hits give low values 0.994 | S. cerevisiae deletion strains, locus YLR113W, strain HOG1, hits give low values 1.03 | S. cerevisiae deletion strains, locus YLR221C, strain rsa3, hits give low values 0.983 | S. cerevisiae deletion strains, locus YLR258W, strain gsy2, hits give low values 1.01 | S. cerevisiae deletion strains, locus YLR262C, strain YPT6 (second series), hits give low values 0.972 | S. cerevisiae deletion strains, locus YLR262C, strain YPT6, hits give low values 1.02 | S. cerevisiae deletion strains, locus YLR268W, strain sec22, hits give low values 1.02 | S. cerevisiae deletion strains, locus YLR320W, strain mms22, hits give low values 0.972 | S. cerevisiae deletion strains, locus YLR330W, strain CHS5, hits give low values 0.995 | S. cerevisiae deletion strains, locus YLR342W, strain FKS1 (second series), hits give low values 0.972 | S. cerevisiae deletion strains, locus YLR342W, strain FKS1, hits give low values 0.991 | S. cerevisiae deletion strains, locus YLR357W, strain rsc2, hits give low values 0.999 | S. cerevisiae deletion strains, locus YLR370C, strain arc18, hits give low values 0.964 | S. cerevisiae deletion strains, locus YLR371W, strain rom2, hits give low values 0.985 | S. cerevisiae deletion strains, locus YLR384C, strain iki3, hits give low values 0.986 | S. cerevisiae deletion strains, locus YLR418C, strain cdc73, hits give low values 0.999 | S. cerevisiae deletion strains, locus YML016C, strain PPZ1, hits give low values 0.991 | S. cerevisiae deletion strains, locus YML032C, strain rad52, hits give low values 0.98 | S. cerevisiae deletion strains, locus YML120C, strain ndi1, hits give low values 1.01 | S. cerevisiae deletion strains, locus YML124C, strain tub3, hits give low values 0.983 | S. cerevisiae deletion strains, locus YMR058W, strain fet3, hits give low values 0.982 | S. cerevisiae deletion strains, locus YMR078C, strain ctf18, hits give low values 0.98 | S. cerevisiae deletion strains, locus YMR125W, strain sto1, hits give low values 0.974 | S. cerevisiae deletion strains, locus YMR129W, hits give low values 0.987 | S. cerevisiae deletion strains, locus YMR205C, strain PFK2, hits give low values 0.995 | S. cerevisiae deletion strains, locus YMR223W, strain ubp8, hits give low values 0.982 | S. cerevisiae deletion strains, locus YMR231W, strain pep5, hits give low values 0.98 | S. cerevisiae deletion strains, locus YMR263W, strain SAP30, hits give low values 1.02 | S. cerevisiae deletion strains, locus YMR307W, strain GAS1, hits give low values 0.945 | S. cerevisiae deletion strains, locus YNL067W, strain RPL9B, hits give low values 1.03 | S. cerevisiae deletion strains, locus YNL071W, strain lat1, hits give low values 0.971 | S. cerevisiae deletion strains, locus YNL128W, strain TEP1, hits give low values 1.02 | S. cerevisiae deletion strains, locus YNL153C, strain GIM3, hits give low values 1.01 | S. cerevisiae deletion strains, locus YNL183C, strain NPR1, hits give low values 0.986 | S. cerevisiae deletion strains, locus YNL209W, strain ssb2, hits give low values 0.985 | S. cerevisiae deletion strains, locus YNL233W, strain BNI4, hits give low values 0.999 | S. cerevisiae deletion strains, locus YNL248C, strain rpa49, hits give low values 0.966 | S. cerevisiae deletion strains, locus YNL250W, strain rad50, hits give low values 0.984 | S. cerevisiae deletion strains, locus YNL271C, strain bni1, hits give low values 0.992 | S. cerevisiae deletion strains, locus YNL298W, strain CLA4, hits give low values 0.981 | S. cerevisiae deletion strains, locus YNL307C, strain MCK1, hits give low values 0.98 | S. cerevisiae deletion strains, locus YNL322C, strain KRE1 (second series), hits give low values 0.951 | S. cerevisiae deletion strains, locus YNL322C, strain KRE1, hits give low values 1.01 | S. cerevisiae deletion strains, locus YNR049C, strain mso1, hits give low values 0.979 | S. cerevisiae deletion strains, locus YNR052C, strain pop2, hits give low values 0.966 | S. cerevisiae deletion strains, locus YOL006C, strain TOP1, hits give low values 1.02 | S. cerevisiae deletion strains, locus YOL012C, strain htz1 1.83 | S. cerevisiae deletion strains, locus YOL147C, strain pex11, hits give low values 0.985 | S. cerevisiae deletion strains, locus YOR001W, strain rrp6, hits give low values 0.96 | S. cerevisiae deletion strains, locus YOR061W, strain CKA2, hits give low values 1 | S. cerevisiae deletion strains, locus YOR069W, strain VPS5, hits give low values 1.02 | S. cerevisiae deletion strains, locus YOR070C, strain gyp1, hits give low values 1 | S. cerevisiae deletion strains, locus YOR080W, strain dia2, hits give low values 0.986 | S. cerevisiae deletion strains, locus YOR083W, strain WHI5, hits give low values 1.02 | S. cerevisiae deletion strains, locus YOR106W, strain vam3, hits give low values 0.984 | S. cerevisiae deletion strains, locus YOR136W, strain idh2, hits give low values 0.982 | S. cerevisiae deletion strains, locus YOR144C, strain elg1, hits give low values 0.985 | S. cerevisiae deletion strains, locus YOR184W, strain ser1, hits give low values 0.988 | S. cerevisiae deletion strains, locus YOR231W, strain MKK1, hits give low values 1.04 | S. cerevisiae deletion strains, locus YOR265W, strain rbl2, hits give low values 0.978 | S. cerevisiae deletion strains, locus YOR270C, strain vph1, hits give low values 0.926 | S. cerevisiae deletion strains, locus YOR290C, strain snf2, hits give low values 1.01 | S. cerevisiae deletion strains, locus YOR316C, strain cot1, hits give low values 0.984 | S. cerevisiae deletion strains, locus YPL051W, strain arl3, hits give low values 0.987 | S. cerevisiae deletion strains, locus YPL055C, strain LGE1, hits give low values 1.06 | S. cerevisiae deletion strains, locus YPL078C, strain atp4, hits give low values 0.973 | S. cerevisiae deletion strains, locus YPL106C, strain sse1, hits give low values 0.994 | S. cerevisiae deletion strains, locus YPL240C, strain hsp82, hits give low values 0.973 | S. cerevisiae deletion strains, locus YPL241C, strain CIN2, hits give low values 1.02 | S. cerevisiae deletion strains, locus YPL256C, strain CLN2, hits give low values 1.05 | S. cerevisiae deletion strains, locus YPR119W, strain clb2, hits give low values 0.979 | S. cerevisiae deletion strains, locus YPR141C, strain kar3, hits give low values 0.992 | S. cerevisiae deletion strains, locus YPR163C, strain tif3, hits give low values 0.989 | S. cerevisiae deletion strains, locus YPR167C, strain met16, hits give low values 0.991 | S. cerevisiae deletion strains, strain wtn01, hits give low values 0.991 | S. cerevisiae strains, strain wild type, hits give low values 0.994
